According to PubChem BioAssay (NCI):
This is part of a sample that, as a whole, favours compounds with a hit. Of some 83,000 tested, about 20% had one in any assay.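 The endpoint reported here, percent growth, reads 100 for growth as untreated, 0 for no net growth and -100 for all cells dead.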 Unmarked numbers belong to inactive results. The source made the active and inactive calls. The calls were made as follows: active = growth percent below 10; inactive = the rest.

Columns and labels:
Assay in all cases: NCI-60 one-dose screen, 48 h (100 = growth as untreated, 0 = no growth, -100 = all killed)
EKVX NSCLC = details: 10 µM unless noted
SN12C renal = details: 10 µM unless noted
UO-31 renal = details: 10 µM unless noted
TK-10 renal = details: 10 µM unless noted
ACHN renal = details: 10 µM unless noted
CAKI-1 renal = details: 10 µM
CCRF-CEM leukemia = details: 10 µM unless noted
MOLT-4 leukemia = details: 10 µM unless noted
SR leukemia = details: 10 µM unless noted
RPMI-8226 leukemia = details: 10 µM unless noted
OVCAR-8 ovarian = details: 10 µM unless noted
OVCAR-5 ovarian = details: 10 µM unless noted
OVCAR-4 ovarian = details: 10 µM unless noted
SK-OV-3 ovarian = details: 10 µM unless noted
IGROV1 ovarian = details: 10 µM unless noted
HS 578T breast = details: 10 µM unless noted
NCI/ADR-RES ovarian = details: 10 µM unless noted
A498 renal = details: 10 µM unless noted

SMILES | growth (EKVX NSCLC) | growth (SN12C renal) | growth (UO-31 renal) | growth (TK-10 renal) | growth (ACHN renal) | growth (CAKI-1 renal) | growth (CCRF-CEM leukemia) | growth (MOLT-4 leukemia) | growth (SR leukemia) | growth (RPMI-8226 leukemia) | growth (OVCAR-8 ovarian) | growth (OVCAR-5 ovarian) | growth (OVCAR-4 ovarian) | growth (SK-OV-3 ovarian) | growth (IGROV1 ovarian) | growth (HS 578T breast) | growth (NCI/ADR-RES ovarian) | growth (A498 renal)
CN1CCN(Cc2ccc(NC(=O)c3cncc(C#Cc4[nH]nc5ncncc45)c3)cc2C(F)(F)F)CC1 | 108% | 48.1% | 82.8% | 94.7% | 59.1% | 59.4% | 51% | 47.2% | 48% | 45.2% | 88.7% | 77.7% | 88.5% | 60.8% | 38.2% | 45.9% | 105% | 
C=CCn1c(SCC(=O)Nc2cccc(C(=O)/C=C/c3ccc(C)cc3)c2)nc2ccccc2c1=O | 91.5% | 91.5% | 63.9% | 105% | 89.5% |  | 98.4% |  |  | 27.1% | 82.1% | 101% | 84.9% | 113% | 95.8% | 101% | 84.5% | 85.9%
Cc1cccc(NC(c2cc3cccc4ccc5cccc2c5c43)c2nnnn2C(C)(C)C)c1C (stereo not drawn) | 75.2% | 93% | 66.9% | 138% | 90.4% |  | 95% | 76% | 86.3% | 86.9% | 92.8% | 87% | 85.2% | 77.4% | 73.6% | 88% | 89.4% | 
CCc1ccc(NC(=O)N[C@@H](Cc2cccc(C)c2)C(=O)N[C@@H]2C(=O)N3CCC[C@H]3C(=O)N3CCCC[C@H]3C(=O)N[C@@H](CO)C(=O)N3C[C@H](C)C[C@H]3C(=O)O[C@H]2C)c(F)c1 | 30% | 22.4% | 29.6% | 52.9% | 32.2% |  |  | 41.8% | 34.9% | 18.6% | 21.5% | 33.5% | 22.1% | 22.1% | 43.3% | 28.5% | 37.7% | 
Cn1cc(-c2nn3cc(-c4cccnc4)nc3s2)c2cc(F)ccc21 | 80.9% | 85.2% | 70.5% | 129% | 83.8% |  | 89.2% |  |  | 93.9% | 81.8% | 91.5% | 104% | 77.4% | 74.5% | 84.6% | 75.7% | 103%
C=CCn1c(SCC(=O)c2ccc(OC)cc2)nnc1-c1ccc(OC)cc1 | 96.4% | 97.6% | 92.1% | 105% | 104% | 88.3% | 107% | 96.1% | 96.1% | 98.4% | 99.9% | 96.7% | 98% | 105% | 103% | 103% | 94.9% | 
CCc1ccc(NC(=O)N[C@@H](Cc2cc(F)cc(F)c2)C(=O)N[C@@H]2C(=O)N3CCC[C@H]3C(=O)N3CCO[C@H](C)[C@H]3C(=O)N[C@@H](CO)C(=O)N3C[C@H](C)C[C@H]3C(=O)O[C@H]2C)c(F)c1 | 28.4% | 22.5% | 36.4% | 55.9% | 34.7% | 20.3% | 35% | 43.3% | 32% | 17% | 22.9% | 35.9% | 22.9% | 26.3% | 39.5% | 35.8% | 70% | 
CCN1CCN(c2cc(C(=O)Nc3nc4ccc(Oc5ccnc(C(=O)NC)c5)cc4s3)cc(C(F)(F)F)c2)CC1 | 92.5% | 75.2% | -63.3% (active) | 100% | 66% | 84.5% | 65% | 52.3% | -3.58% (active) | 33% | 92.4% | 101% | 67.9% | 109% | 95.8% | 93.1% | 99.6% | 
Nc1nc(-c2cccc([N+](=O)[O-])c2)c(N=Nc2ccccc2[N+](=O)[O-])s1 | 48.7% | 1.17% (active) | -36.4% (active) | -38.6% (active) | -72.6% (active) |  | 46.7% | 62% | 48.5% | 36.4% | 8.47% (active) | 43.5% |  | -46.6% (active) | 1.09% (active) | 6.64% (active) | 16.8% | 
N#Cc1ccc(S(=O)(=O)Nc2ccc(-c3cnc(N)[nH]3)cc2)cc1 | 105% | 102% | 89.7% | 98.6% | 99.7% |  | 98.2% |  |  | 104% | 101% | 98.9% | 104% |  | 108% | 98.3% | 102% | 101%
COc1cnc2c(c1)C(=O)c1c-2n(CCCn2ccnc2)c(=O)c2cc(OC)c(OC)cc12 | -9.94% (active) | 3.73% (active) | -91.4% (active) | -91.4% (active) | -36.1% (active) |  | -2.01% (active) |  |  | -26.7% (active) | -93.9% (active) | -40.7% (active) | -18.3% (active) | -31.8% (active) | -20.6% (active) | 57.1% | 1.35% (active) | 17.8%
Cc1ccc(NC(=O)N[C@@H](Cc2cc(F)cc(F)c2)C(=O)NC2C(=O)N3CCC[C@H]3C(=O)N3CCCC[C@H]3C(=O)N[C@@H](C)C(=O)N3C[C@H](C)C[C@H]3C(=O)O[C@H]2C)c(F)c1 (stereo partly drawn) | 29.5% | 23.5% | 30.2% | 53.9% | 32.1% | 22.2% |  | 40.3% | 30.6% | 11.6% | 21.6% | 36.3% | 23.9% | 23.9% | 47.5% | 28.9% | 20.1% | 
COc1cc2c3c(n(CCCN4CCCCC4)c(=O)c2cc1OC)-c1cc2c(cc1C3=O)OCO2 | -56.2% (active) | -72.1% (active) | -89.3% (active) | -87.2% (active) | -96.7% (active) |  | -11.6% (active) |  |  | -47.3% (active) | -63.6% (active) | -96.1% (active) | -74.1% (active) | 46% | -68.7% (active) | -51.2% (active) | -62% (active) | 70.9%
CC(C)(C)n1nnnc1C(Nc1nccs1)c1cc2cccc3ccc4cccc1c4c32 (stereo not drawn) | 91% | 98.5% | 84.9% | 99% | 97.4% | 51.1% |  | 96.6% | 84.5% | 94.9% | 97.6% | 59.7% |  | 109% | 85.5% | 88.3% | 103% | 
C=CCn1c(SCC(=O)Nc2cccc(C(=O)/C=C/c3ccccc3Cl)c2)nc2ccccc2c1=O | 94.7% | 91.5% | 73% | 110% | 96.3% |  | 93.8% |  | 14% | 1.65% (active) | 92% | 95.1% | 87.7% | 119% | 92% | 89.6% | 90.4% | 82.8%
COc1cc(O)c2c(c1)/C=C/C[C@H](O)[C@H](O)C(=O)/C=C\C[C@H](C)OC2=O | 44.2% | 7.02% (active) | 13.1% | 34.7% | 6.98% (active) | 13.6% | 8.51% (active) | 5.34% (active) | -6.77% (active) | -4.42% (active) | 19.9% | 8.3% (active) | 18.9% | 75.4% | 9.18% (active) | -26.4% (active) | 8.99% (active) | 
CCNCCCn1c2c(c3cc(OC)c(OC)cc3c1=O)C(=O)c1cc(OC)cnc1-2 | 43.3% | 20.8% | 18% | 64.4% | 6.11% (active) |  | 8.89% (active) |  |  | -34.9% (active) | 14.1% | 46.2% |  | -32.1% (active) | 32.3% | 80.2% | 26.9% | 15.8%
COc1ccc(-c2nc3cc(Cl)c(Cl)cc3n2CC(=O)N=Nc2c(O)[nH]c3ccc(Cl)cc23)cc1 | 25.7% | 23.2% | 8.66% (active) | 60.9% | -33.8% (active) | 13.6% | 37.4% | 34.5% | 51.6% | 40.2% | 45.3% | 35.4% | 5.4% (active) | 52.5% | 5.72% (active) | 2.89% (active) | 17.8% | 
